{
  "source": "PubChem BioAssay AID651820",
  "about": "(National Center for Advancing Translational Sciences (NCATS), 2012)",
  "note": "Hit rate of the full screen: of about 340,000 compounds, about 12,000 (3.5%) were called active. Entries that show only a call come without a potency. Not shown: some 18% with an inconclusive outcome. Calls come from the whole dose curve; as a rule, active = well fitted inhibition curve with a large enough effect; inconclusive = small, poorly fitted or top-dose-only effect, or another doubt; inactive = no such curve, though single readings can be large or run the other way. This excerpt belongs to a sample that is enriched for actives. Where a structure was tested more than once in an assay, its records may differ in their call. Potency is the fitted concentration of half-maximal effect.",
  "data": [
    {"experiment": "qHTS Assay for Inhibitors of Hepatitis C Virus (HCV)", "conditions": "Huh7.5.1 HCVcc-Cre infection, luciferase reporter, 44 h; series mostly up to 41.8 µM", "method_in_brief": "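Infectious HCV cell culture screen: compound-treated cells (1,000/well, pre-plated 4 h) are infected with HCVcc-Cre at roughly 0.5 moi and grown 44 h. Infection is quantified by luciferase signal after 15 min substrate incubation at room temperature.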", "values": [
      {"smiles": "Cc1csc(SCC(=O)Nc2sccc2C#N)n1", "Potency": "inactive"},
      {"smiles": "Cc1cccc(N2CCN(C(=O)c3cnn4c(C(F)F)cc(-c5ccccc5)nc34)CC2)c1C", "Potency": "inactive"},
      {"smiles": "CC(OC(=O)CCCOc1ccccc1)C(=O)Nc1ccc(Cl)cn1", "note": "(centres undefined)", "Potency": "inactive"},
      {"smiles": "O=C(N=C1SC2CS(=O)(=O)CC2N1c1ccccc1)c1ccccc1", "note": "(centres undefined)", "Potency": "inactive"},
      {"smiles": "COc1cccc(CCNC(=O)COc2cccc3c2OC(C)(C)C3)c1", "Potency": "inactive"},
      {"smiles": "CC(Oc1ccc(Br)cc1)C(=O)NC1CCCCCC1", "note": "(centres undefined)", "Potency": "inactive"},
      {"smiles": "O=C(COc1ccccc1F)NNC(=O)c1cc(Br)ccc1Cl", "Potency": "inactive"},
      {"smiles": "Cc1ccc(C)c(NC(=O)C2Cc3ccccc3CN2C(=O)OCc2ccccc2)c1", "note": "(centres undefined)", "Potency": "10 µM (active)"},
      {"smiles": "COc1ccccc1N1CCN(C(=O)c2ccc(S(=O)(=O)N3CCCCC3)cc2)CC1", "Potency": "inactive"},
      {"smiles": "CC1CN(Cc2ccccc2)C(=S)NC1=O", "note": "(centres undefined)", "Potency": "inactive"},
      {"smiles": "N#Cc1cccc(NC(=O)COC(=O)c2ccccc2C(=O)c2ccc(Cl)c([N+](=O)[O-])c2)c1", "Potency": "10 µM (active)"},
      {"smiles": "N#CCSc1nc2ccc(N3CCOCC3)cc2c(=O)n1CCc1ccccc1", "Potency": "10 µM (active)"},
      {"smiles": "COc1ccccc1OCCCCCCN1CCN(C)CC1", "Potency": "inactive"},
      {"smiles": "N#Cc1ccc(C(=O)OCC(=O)NC(=O)NC2CCCCC2)cc1", "Potency": "inactive"},
      {"smiles": "Oc1c(Cl)cc(Cl)c(Cl)c1Cc1c(O)c(Cl)cc(Cl)c1Cl", "Potency": "8.91 µM (active)", "activity change, negative = inhibition": "-0.125% [at 8.37 µM] (inactive)"},
      {"smiles": "COc1ccc(/C=C2/CCCc3ccccc3C2=O)cc1", "Potency": "inactive"},
      {"smiles": "Cn1nccc1NC(=O)Nc1ccc(OC(F)(F)F)cc1", "Potency": "inactive"},
      {"smiles": "CN(C)CCNC(=O)Cc1ccc([N+](=O)[O-])cc1", "Potency": "inactive"},
      {"smiles": "CC(=O)N1c2ccc(S(=O)(=O)N3CCCC(C(=O)Nc4ccc(C)cc4C)C3)cc2CC1C", "note": "(centres undefined)", "Potency": "inactive"},
      {"smiles": "CCOc1ccccc1OCC(=O)Nc1ccccc1C(=O)NC1CC1", "Potency": "inactive"},
      {"smiles": "Cc1ccc(OCC(=O)Oc2ccccc2[N+](=O)[O-])cc1", "Potency": "inactive"},
      {"smiles": "COc1ccccc1OCc1ccc(C(=O)NC(C)c2ccccc2)o1", "note": "(centres undefined)", "Potency": "7.08 µM (active)"},
      {"smiles": "O=C(CN1C(=O)c2ccc([N+](=O)[O-])cc2C1=O)Nc1nnc(C2CC2)s1", "Potency": "inactive"},
      {"smiles": "O=C(Nc1nc2ccc([N+](=O)[O-])cc2s1)c1ccncc1", "Potency": "inactive"},
      {"smiles": "CCCCN(C(=O)C(CCSC)N1C(=O)c2ccccc2C1=O)c1c(N)n(CCC)c(=O)[nH]c1=O", "note": "(centres undefined)", "Potency": "inactive"},
      {"smiles": "Cc1cc(C)cc(NC(=O)C2CCCN(S(=O)(=O)c3ccc4[nH]c(=O)ccc4c3)C2)c1", "note": "(centres undefined)", "Potency": "inactive"},
      {"smiles": "CN(Cc1ccccn1)Cc1nc(-c2ccc(Cl)cc2)no1", "Potency": "inactive"},
      {"smiles": "O=C(Nc1cc(Cl)ccc1N1CCOCC1)c1ccc(N2CCCC2=O)cc1", "Potency": "35.5 µM (active)"},
      {"smiles": "COCCCNC(=O)CC1C[C@H](C(=O)N2CCCCC2)[C@@]2(CCc3ccccc3)c3[nH]c4ccccc4c3CCN2C1=O", "note": "(some centres undefined)", "Potency": "inactive"},
      {"smiles": "CC(=O)N(O)CCCCCNC(=O)CCC(=O)N(O)CCCCCNC(=O)CCC(=O)N(O)CCCCCNC(=O)CCC(=O)O", "Potency": "inactive"},
      {"smiles": "CCCCCCSc1ccc([C@@H]2[C@H]3C(=O)N(CC)C(=O)[C@H]3[C@]3(C(=O)OC)CCCCN23)cc1", "Potency": "inactive"},
      {"smiles": "COc1cccc(/C=N\\NC(=O)C2=NNC(=O)C2C)c1O", "note": "(centres undefined)", "Potency": "inactive"},
      {"smiles": "COc1ccccc1CNC(=O)CSc1nc(=O)n(Cc2ccncc2)c2c1CCC2", "Potency": "inactive"},
      {"smiles": "O=C(N/N=C/c1ccc(O)c2ccccc12)c1cccnc1", "Potency": "inactive"},
      {"smiles": "NC(=O)C1CCN(C(=O)c2cc(S(=O)(=O)N3CCN(c4ccccc4)CC3)ccc2Cl)CC1", "Potency": "inactive"},
      {"smiles": "Cc1ccc(C(=O)NNC(=O)CSc2nnc3ccccn23)cc1", "Potency": "inactive"},
      {"smiles": "COc1ccc(OC)c(Nc2nc(-c3ccc(O)c(O)c3)cs2)c1", "Potency": "10 µM (active)"},
      {"smiles": "c1ccc2cc(CCCc3cc4ccccc4cn3)ncc2c1", "Potency": "inactive"},
      {"smiles": "O=C(CN1CCOCC1)Nc1cccc([N+](=O)[O-])c1", "Potency": "inactive"},
      {"smiles": "CCNC(=O)CSc1nc(-c2ccccc2)cs1", "Potency": "inactive"},
      {"smiles": "COc1ccccc1N(CC(=O)Nc1ccc(C)cc1Cl)S(=O)(=O)c1cccs1", "Potency": "inactive"},
      {"smiles": "O=C(NCCN1CCN(Cc2ccccc2)CC1)c1cc2c(=O)[nH]c3ccccc3c2s1", "Potency": "12.6 µM (active)"},
      {"smiles": "COc1ccc2ccccc2c1/C=N/NC(=O)c1cc(C)[nH]n1", "Potency": "inactive"},
      {"smiles": "COC(=O)c1cc(-c2cccs2)nc2ccccc12", "Potency": "12.6 µM (active)"},
      {"smiles": "COc1cccc(CC(=O)OCC(=O)NCc2ccc3c(c2)OCO3)c1", "Potency": "inactive"},
      {"smiles": "CCOc1ccc(CCNC(=O)COC(=O)C2CCN(S(=O)(=O)c3ccccc3)CC2)cc1OCC", "Potency": "inactive"},
      {"smiles": "O=C(O)CCCc1ccccc1", "Potency": "inactive"},
      {"smiles": "C/C(=N\\NC(=O)Cc1ccc(Cl)cc1)c1ccccn1", "Potency": "7.08 µM (active)"},
      {"smiles": "COc1ccccc1N1CC(O)=C(c2nc3ccccc3s2)C1=N", "Potency": "11.2 µM (active)"},
      {"smiles": "COc1ccc(CCNC(=O)COc2cc(C)cc3oc(=O)c(C)c(C)c23)cc1OC", "Potency": "inactive"},
      {"smiles": "O=C(CSc1nc(-c2ccco2)cc(C(F)(F)F)n1)N1CCc2ccccc2C1", "Potency": "11.2 µM (active)"},
      {"smiles": "CCN1C(=O)[C@@H]2[C@@H](c3ccc(-c4cccc(Cl)c4)cc3)N3CCC[C@@]3(C(=O)OC)[C@@H]2C1=O", "Potency": "inactive"},
      {"smiles": "O=C(NCCN1C(=O)S/C(=C\\c2cccnc2)C1=O)c1cccc(OC(F)F)c1", "Potency": "inactive"},
      {"smiles": "O=C(COC(=O)c1cccnc1Cl)Nc1ccc(S(=O)(=O)N2CCOCC2)cc1", "Potency": "inactive"},
      {"smiles": "O=C(/C=C/c1ccco1)Nc1ccc(Oc2ccccc2)cc1", "Potency": "14.1 µM (active)"},
      {"smiles": "COC(=O)c1ccc(C(=O)OC)c(NC(=S)N2CCN(c3cc(Cl)ccc3C)CC2)c1", "Potency": "inactive"},
      {"smiles": "Cc1nn(CC(=O)N2CCCCC2)c(=O)c2nn(-c3ccccc3)c(C)c12", "Potency": "inactive"},
      {"smiles": "O=C(COC(=O)c1cccnc1Cl)NC12CC3CC(CC(C3)C1)C2", "Potency": "inactive"},
      {"smiles": "CCc1cccc(NC(=O)C2CCCN(S(=O)(=O)c3ccc4[nH]c(=O)ccc4c3)C2)c1", "note": "(centres undefined)", "Potency": "inactive"},
      {"smiles": "O=C(c1ccncc1)N1CCN(S(=O)(=O)c2cc(C(F)(F)F)cc(C(F)(F)F)c2)CC1", "Potency": "inactive"},
      {"smiles": "CNC(=O)N1c2ccccc2C=Cc2ccccc21", "Potency": "inactive"},
      {"smiles": "Nc1nnc(SCC(=O)NCC(=O)Nc2ccc(F)c(F)c2F)s1", "Potency": "inactive"},
      {"smiles": "COc1ccc(OC)c(S(=O)(=O)Nc2c(C)nn(C)c2C)c1", "Potency": "inactive"},
      {"smiles": "O=C(O)c1ccccc1/C=N/Nc1ccc(S(=O)(=O)Nc2ccc(Cl)cc2)cc1[N+](=O)[O-]", "Potency": "inactive"},
      {"smiles": "Cc1ccccc1Nc1nc(N)nc(COC(=O)CCC(=O)c2ccc(F)cc2)n1", "Potency": "inactive"},
      {"smiles": "CCN1CCN(CCNC(=O)c2ccc3c(c2)NC(=O)/C(=C\\c2ccc(OC)c(OC)c2)S3)CC1", "Potency": "31.6 µM (active)"},
      {"smiles": "CCOc1cc(/C=N/NC(=O)c2cc(-c3ccccc3)nc3ccccc23)ccc1O", "Potency": "inactive"},
      {"smiles": "CCOc1ccc(NC(=O)CN(C)C(=O)CSc2ccccc2)cc1OCC", "Potency": "inactive"},
      {"smiles": "N#CC1=C(N)Oc2cc(N)ccc2C1c1ccccc1", "note": "(centres undefined)", "Potency": "inactive"},
      {"smiles": "CCOc1ccccc1NC(=S)C(=C([O-])c1ccc2c(c1)OCCO2)[n+]1ccc(CC)cc1", "Potency": "inactive"},
      {"smiles": "O=C(CSc1nc2ccccc2c(=O)n1-c1ccc(F)cc1)NC1CC1", "Potency": "inactive"},
      {"smiles": "CCOC(=O)c1c(NC(=S)NC(=O)c2ccco2)sc2c1CCCC2", "Potency": "inactive"},
      {"smiles": "O=C(c1ccc(Cl)s1)N(Cc1nnc(-c2ccccc2Cl)o1)C1CC1", "Potency": "inactive"}
    ]}
  ]
}
